Hits are enriched below; roughly 7% of the tested compounds scored in any of these assays.
JMJD2A Tudor – blocks the human JMJD2A Tudor domain | O75164 | AlphaScreen JMJD2A-Tudor / H3K4me3 peptide binding | Potency, µM (series often up to 114 µM), inactives show top-dose activity change, negative = inhibition, hits mostly inhibitors | 4.4% of 390,000 active | AID 504339; further: potency means the concentration at half of the fitted maximal effect; on the % scale 0 is the no-effect control and ±100 the full control effect; nearly all actives have a fitted effect of over 50% in size
Target sequence (O75164 whole entry, looked up, the tested form may be a part): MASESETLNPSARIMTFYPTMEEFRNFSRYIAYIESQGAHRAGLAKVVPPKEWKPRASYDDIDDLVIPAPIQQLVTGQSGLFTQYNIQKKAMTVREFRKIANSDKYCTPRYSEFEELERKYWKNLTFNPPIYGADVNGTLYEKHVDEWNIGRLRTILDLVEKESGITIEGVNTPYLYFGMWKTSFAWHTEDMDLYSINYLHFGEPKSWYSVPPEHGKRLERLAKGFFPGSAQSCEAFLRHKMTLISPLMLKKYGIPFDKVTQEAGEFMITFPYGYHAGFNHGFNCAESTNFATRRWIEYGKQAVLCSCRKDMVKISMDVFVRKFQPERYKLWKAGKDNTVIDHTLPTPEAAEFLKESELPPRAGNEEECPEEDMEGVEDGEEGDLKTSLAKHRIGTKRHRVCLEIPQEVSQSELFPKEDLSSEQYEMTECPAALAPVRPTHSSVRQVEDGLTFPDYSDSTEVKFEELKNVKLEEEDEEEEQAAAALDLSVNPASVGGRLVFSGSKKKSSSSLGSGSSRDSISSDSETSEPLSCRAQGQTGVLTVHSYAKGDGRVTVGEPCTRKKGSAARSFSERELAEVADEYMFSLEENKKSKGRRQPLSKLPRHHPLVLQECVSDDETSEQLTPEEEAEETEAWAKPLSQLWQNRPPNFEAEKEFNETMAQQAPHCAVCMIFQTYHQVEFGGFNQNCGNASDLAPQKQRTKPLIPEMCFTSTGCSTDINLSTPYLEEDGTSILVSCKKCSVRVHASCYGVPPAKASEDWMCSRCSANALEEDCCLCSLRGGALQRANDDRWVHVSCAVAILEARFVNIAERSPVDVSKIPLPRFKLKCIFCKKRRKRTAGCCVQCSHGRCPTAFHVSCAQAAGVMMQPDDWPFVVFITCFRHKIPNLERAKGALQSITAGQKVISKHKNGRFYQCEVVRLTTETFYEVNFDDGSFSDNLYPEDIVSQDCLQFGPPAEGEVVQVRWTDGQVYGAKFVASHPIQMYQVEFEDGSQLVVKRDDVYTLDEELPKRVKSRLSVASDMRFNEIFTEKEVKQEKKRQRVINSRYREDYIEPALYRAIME
PI5P4Ka inh – PI5P4K alpha (human) kinase inhibition; PI5P4Kalpha enzyme, ADP-Glo luminescence, 60 min; hits give low values; 1.2% of 330,000 active; AID 652105; P48426; max response, %; active means max response of -50% or lower; inconclusive means between -30% and -50%; inactive means -30% or higher; further: value at the top dose of about 77 µM; on the % scale 0 is the no-effect control and ±100 the full control effect
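Controls without substrate or without enzyme flank wells where PI5P4Kalpha converts substrate using 5 microM ATP (final). Incubation lasts 60 minutes at room temperature; ADP formed is read by ADP-Glo luminescence.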
KAT2A inh – blocks human GCN5L2 histone acetyltransferase | GCN5L2 HAT assay, ThioGlo1 CoA-SH fluorescence | Potency, µM (highest dose often 58.9 µM), for inactives: top-dose activity change, negative = inhibition, hits mostly inhibitors | 0.21% of 390,000 active | AID 504327; further: potency means the concentration at half of the fitted maximal effect; on the % scale 0 is the no-effect control and ±100 the full control effect
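Free CoA generated was detected with ThioGlo1 (50uM) fluorescence at Ex340nm/Em540nm, read immediately and after 20 min at room temperature. Enzyme, 20 nM in HEPES pH 7.5 buffer, saw compounds 15 min before adding 75uM H3(1-25) peptide and 70uM acetyl-CoA.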
HP1b chromo inh – inhibitors of HP1-beta chromodomain binding to methylated histone tails | P83916 | AlphaScreen HP1-beta / biotin-H3K9me3 peptide binding | Potency, µM (top dose mostly 114 µM), inactives show at the highest dose activity change, negative = inhibition, usual class: inhibitors | 0.56% of 390,000 active; further: potency means the concentration at half of the fitted maximal effect; nearly all actives have a fitted effect of over 70% in size
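Compound inhibition of the preformed complex between 50 nM HP1-beta and 50 nM biotinylated H3K9me3 peptide was read by AlphaScreen. Buffer was PBS pH 7.4 with 0.01% Tween-20. Incubations ran 30 min at room temperature, with 10 ug/mL donor/acceptor beads.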
BAZ2B block – blocks human BAZ2B | AID 504333 | Q9UIF8 | Potency, µM (series often up to 114 µM), without a hit: at the highest dose activity change, negative = inhibition, hits mostly inhibitors | 4.4% of 360,000 active | AlphaScreen BAZ2B-H3K14Ac peptide displacement; further: potency means the concentration at half of the fitted maximal effect; on the % scale 0 is the no-effect control and ±100 the full control effect; nearly all actives have a fitted effect of over 60% in size
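AlphaScreen displacement of biotin-H3(5-23)K14Ac peptide (50 nM final) from BAZ2B (50 nM final) in PBS pH 7.4, 0.01% Tween-20; complex preformed 30 min RT, then compounds (top 110 uM) 30 min RT, beads 20 min dark.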
PLK1 PBD block – blocks phosphopeptide binding to human PLK1 polo-box domain. P53350. Plk1 PBD binding of FITC phosphopeptide, fluorescence polarization. Potency, µM, without a hit: max response, negative = inhibition, usual class: inhibitors. 2.8% of 360,000 active. AID 720504; further: potency means the concentration at half of the fitted maximal effect; series mostly up to about 57 µM; on the % scale 0 is the no-effect control and ±100 the full control effect; nearly all actives have a fitted effect of over 65% in size
Starred values were filed as active, the others as inactive; [ ] = dose if it differs, or a comment. Unless noted, the call rests on the fitted dose curve; in most records, active means well fitted curve in the direction sought with a large enough effect; inconclusive means small, poorly fitted or top-dose-only effect, or another doubt; inactive means no such curve, though single readings can be large; an effect the other way counts as inactive or inconclusive.

Screening COc1cc(OC)c2ccc(=O)oc2c1C(CCN1CCCCC1)c1ccc(N(C)C)cc1 (stereo unspecified) returned JMJD2A Tudor 35µM*, PI5P4Ka inh -8, KAT2A inh -4%, HP1b chromo inh -32%, BAZ2B block 40µM* and PLK1 PBD block -1%.
Cc1ccccc1CN1CCC(CNc2ncnc3onc(-c4ccc(F)cc4)c23)CC1 was read as JMJD2A Tudor -23%, KAT2A inh 1%, HP1b chromo inh 26% and BAZ2B block 10%[57.1 µM].
Screening Clc1ncccc1OCc1ccccc1 returned JMJD2A Tudor 13%, PI5P4Ka inh -4, HP1b chromo inh 56% and PLK1 PBD block -2%.
`COc1ccc(CCNC(=O)C(CC(C)C)N2Cc3ccccc3C2=O)c(OC)c1OC` (stereo unspecified) gave JMJD2A Tudor 7%, KAT2A inh -4%, HP1b chromo inh 28% and BAZ2B block 1%.
CC(C)Cn1c(=O)c2sccc2n2c(CCCC(=O)N3CCN(c4ccc(F)cc4)CC3)nnc12 was read as JMJD2A Tudor -5%, KAT2A inh -12%, HP1b chromo inh 65% and BAZ2B block 9%.
For Fc1ccc2nc3c(nc2c1)CCCC3 the results were JMJD2A Tudor 4%, PI5P4Ka inh 2, KAT2A inh 16%, HP1b chromo inh 29%, BAZ2B block -3% and PLK1 PBD block 0%.
Screening O=S(=O)(c1ccc2c(c1)OCCO2)N1CCN(S(=O)(=O)c2cc(F)c(Br)cc2F)CC1 returned JMJD2A Tudor -14%.
For COc1ccc(Cl)cc1NC(=O)Cn1ccn(-c2cc(C)cc(C)c2)c(=O)c1=O the results were JMJD2A Tudor -12%, KAT2A inh 3%, HP1b chromo inh 10% and BAZ2B block -39%.
For O=S(=O)(O)c1cccc2c(N=Nc3ccc(O)c4ncccc34)cccc12 the results were JMJD2A Tudor 25µM*, PI5P4Ka inh -81*, KAT2A inh inconclusive, HP1b chromo inh 22µM*, BAZ2B block 22µM* and PLK1 PBD block 21µM*.
Screening Clc1ccc(Nc2nc(-c3cccnc3)cs2)cc1 returned JMJD2A Tudor -13%, PI5P4Ka inh -2, KAT2A inh 0%, HP1b chromo inh 26%, BAZ2B block -31% and PLK1 PBD block -5%.
O=C(c1ccccc1)N1N=C(c2ccccc2)CC1c1ccccc1O (stereo unspecified) was read as JMJD2A Tudor 11µM*, PI5P4Ka inh -26, KAT2A inh -18%, HP1b chromo inh inconclusive, BAZ2B block inconclusive and PLK1 PBD block 3.4µM*.
Cc1cc(C)c2nc(N3C(=O)C(O)=C(C(=O)c4ccco4)C3c3ccc(O)cc3)sc2c1 (stereo unspecified) was read as JMJD2A Tudor inconclusive, PI5P4Ka inh -65*, KAT2A inh inconclusive, HP1b chromo inh -8%, BAZ2B block inconclusive and PLK1 PBD block 19µM*.
For O=C(CSc1cccc[n+]1[O-])c1cc2ccccc2o1 the results were JMJD2A Tudor -35%, PI5P4Ka inh 0, KAT2A inh -15%, HP1b chromo inh 36%, BAZ2B block inconclusive and PLK1 PBD block 27µM*.
Screening Cc1ccc(NC(=O)C(NC2CCCc3ccccc32)c2ccccc2)c([N+](=O)[O-])c1 (stereo unspecified) returned JMJD2A Tudor 4.5µM*, PI5P4Ka inh 4, KAT2A inh -3%, HP1b chromo inh 25µM*, BAZ2B block 45µM* and PLK1 PBD block -12%.
COc1ccc(/C=N/n2c(-c3ccccc3)n[nH]c2=S)cc1 was read as JMJD2A Tudor 25µM*, PI5P4Ka inh -5, KAT2A inh -1%, HP1b chromo inh -16%, BAZ2B block inconclusive and PLK1 PBD block -18%.
Screening CN(C)c1ccc(C2C3C(=O)NC(=O)C3ON2c2ccc(Cl)cc2)cc1 (stereo unspecified) returned JMJD2A Tudor 56µM*, PI5P4Ka inh 0, KAT2A inh -2%, HP1b chromo inh -17%, BAZ2B block 50µM* and PLK1 PBD block inconclusive.
Screening Cc1c(C(=O)N2CCCCC2)c(S(=O)(=O)N2CCC(C)CC2)c(C)n1C returned JMJD2A Tudor inconclusive, PI5P4Ka inh -5, KAT2A inh 1%, HP1b chromo inh -4%, BAZ2B block -14%[57.1 µM] and PLK1 PBD block 21µM*.
Screening CCOC(=O)c1sc(N2N=C(C)/C(=C\c3ccc(OCC(=O)OC)cc3)C2=O)nc1C returned JMJD2A Tudor -9%, PI5P4Ka inh -5, KAT2A inh -4%, HP1b chromo inh 34%, BAZ2B block 7% and PLK1 PBD block 13µM*.
For Cc1ccc(OC2=NS(=O)(=O)c3ccccc32)cc1 the results were JMJD2A Tudor inconclusive, PI5P4Ka inh 1, KAT2A inh 2%, HP1b chromo inh 39%, BAZ2B block inconclusive and PLK1 PBD block -1%.
For Cc1ccc(S(=O)(=O)N(C)C[C@@H]2OCc3cnnn3CCCC(=O)N([C@@H](C)CO)C[C@@H]2C)cc1 the results were PI5P4Ka inh -4 and PLK1 PBD block -25%.
`CCOC(=O)c1ccc(NC(=S)NCCCn2ccnc2)cc1` gave JMJD2A Tudor -26%, PI5P4Ka inh 5, KAT2A inh 3%, HP1b chromo inh 38%, BAZ2B block 56µM* and PLK1 PBD block -7%.
For COc1ccc2[nH]cc(CCN3C(=O)CCC3=O)c2c1 the results were JMJD2A Tudor -5%, PI5P4Ka inh 7, KAT2A inh -1%, HP1b chromo inh 14%, BAZ2B block inconclusive and PLK1 PBD block -3%.
`CC1CCN(Cc2c(O)ccc3c2O/C(=C\c2ccco2)C3=O)CC1` gave JMJD2A Tudor -27%, PI5P4Ka inh -15, KAT2A inh -29%, HP1b chromo inh 15%, BAZ2B block 50µM* and PLK1 PBD block inconclusive.
For Cc1cc(=O)n2cccc(O)c2n1 the results were JMJD2A Tudor inconclusive, PI5P4Ka inh -10, KAT2A inh -6%, HP1b chromo inh -9%, BAZ2B block 13µM* and PLK1 PBD block inconclusive.
For Cc1cc(C)c(C(=O)Cn2cnc3cc([N+](=O)[O-])ccc3c2=O)cc1C the results were JMJD2A Tudor -30%, PI5P4Ka inh -7, KAT2A inh -16%, HP1b chromo inh 3%, BAZ2B block -17% and PLK1 PBD block -10%.
Screening NCC(O)COCCC12CC3CC(CC(C3)C1)C2 (stereo unspecified) returned JMJD2A Tudor -15%, PI5P4Ka inh 11, KAT2A inh 2%, HP1b chromo inh 48%, BAZ2B block -7% and PLK1 PBD block -4%.
For CC1CN(CCOc2cccc(Oc3ccccc3)c2)CC(C)O1 (stereo unspecified) the results were JMJD2A Tudor 20µM*, PI5P4Ka inh 4, KAT2A inh -2%, HP1b chromo inh inconclusive, BAZ2B block 50µM* and PLK1 PBD block -2%.
O=C(O)CCCNc1cc(N2CCC3(CC2)OCCO3)c2noc3c2c1C(=O)c1ccccc1-3 was read as KAT2A inh inconclusive and BAZ2B block 14µM*.
For O=C(NC1CCN(C(=S)NCc2ccco2)CC1)NC12CC3CC(CC(C3)C1)C2 the results were JMJD2A Tudor -13%, KAT2A inh -5%, HP1b chromo inh 12%, BAZ2B block -3% and PLK1 PBD block 30µM*.
